This is a sample that favours compounds with a hit; in the whole collection about 10% have one here.
PNC assembly inh: High Content Assay for Compounds that inhibit the Assembly of the Perinucleolar Compartment | PC3M PTB-GFP, PNC prevalence imaging, 16 h; stronger effect = lower value | activity change (PNC), negative = inhibition, % at 10 µM | 140,000 compounds, 3.1% hits;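 active = readout at or below -70, meaning at least 70% loss of cells showing the perinucleolar compartment, a nuclear body marking cancer cells; inconclusive = readout between -30 and a set limit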
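PC3M cells stably expressing PTB-GFP, 750–1000 cells/well, treated 16 h at 37 °C with compound (23 nl of library stock), in duplicate. After paraformaldehyde fixation and Hoechst stain, imaged at 20x; PNC prevalence scored by image analysis.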
Luc counter: Counterscreen for Luciferase (Kinase-Glo TM) Inhibition | Luciferin 4-monooxygenase (Photuris pensylvanica), Q27757 | 200,000 compounds, 0.28% hits | Kinase-Glo luciferase, ATP luminescence, 8 min | Potency, µM (series often up to 38.3 µM), hits mostly inhibitors; active = well fitted inhibition curve with a large enough effect; inconclusive = small, poorly fitted or top-dose-only effect; also: nearly all actives have a fitted effect of over 60% in size
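Substrate mix (final 50 mM imidazole pH 7.2, 50 mM KCl, 7 mM MgCl2, 10 uM ATP, 0.01% Tween 20, 0.05% BSA) plus pin-tool compound, then Kinase-Glo detection mix; 8 min ambient, luminescence read.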
Lamin A splicing: qHTS Assay for Modulators of Lamin A Splicing; HeLa LMNA splicing GFP/RFP minigene ratio, 48 h; Potency, µM (doses to about 46.1 µM), hits mostly inhibitors; 200,000 compounds, 0.01% hits; AID 1487, 2009; active = well fitted inhibition curve with a large enough effect in the signal ratio, with a control signal flat, not every such curve was filed as active; inconclusive = small, poorly fitted or top-dose-only effect, or effect the other way, or a change in a side signal; the % refers to the signal ratio
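S3 HeLa stable clones carrying a lamin A-EGFP splicing minigene plus DsRed2 were seeded at 600 cells/well in Opti-MEM with 2% FBS, pin-dosed and incubated 48 h at 37°C. Acumen cytometry (488 nm) gave the GFP/RFP total-intensity ratio.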
ALDH1A1 block: qHTS Assay for Inhibitors of Aldehyde Dehydrogenase 1 (ALDH1A1). AID 1030, 2008. Potency, µM (series often up to 75.3 µM), usual class: inhibitors. Aldehyde dehydrogenase 1A1 (Homo sapiens), P00352. 220,000 compounds, 7.3% hits. Purified ALDH1A1, NADH fluorescence, propionaldehyde substrate
HPGD inh: qHTS Assay for Inhibitors of HPGD (15-Hydroxyprostaglandin Dehydrogenase). 150,000 compounds, 4.3% hits. 15-hydroxyprostaglandin dehydrogenase [NAD(+)] (Homo sapiens), P15428. AID 894, 2007. Potency, µM, usual class: inhibitors. purified HPGD, NADH fluorescence kinetic, PGE2 substrate
Target sequence (P15428 whole entry, looked up): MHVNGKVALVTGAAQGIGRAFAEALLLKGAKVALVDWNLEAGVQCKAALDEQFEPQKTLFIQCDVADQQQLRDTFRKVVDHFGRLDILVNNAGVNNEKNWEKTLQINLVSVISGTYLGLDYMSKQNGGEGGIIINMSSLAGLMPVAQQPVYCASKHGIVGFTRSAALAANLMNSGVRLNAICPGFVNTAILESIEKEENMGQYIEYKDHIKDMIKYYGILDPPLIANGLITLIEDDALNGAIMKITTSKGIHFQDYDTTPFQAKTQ
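20 nM HPGD preincubated 15 min at room temperature with compound in 50 mM Tris-HCl pH 8, 0.01% Tween 20. Started with 1 mM NAD+ and 30 uM prostaglandin E2; NADH fluorescence (360/450 nm) read 5 times over 30-s intervals, last minus first.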
Hits are given with their value; [ ] = remark or other dose. Unless noted, calls follow the shape of the dose curve; as a rule, active = well fitted inhibition curve with a large enough effect (not every such curve was filed as active); inconclusive = small, poorly fitted or top-dose-only effect, or another doubt; inactive = no such curve, though single readings can be large or run the other way.

For CS(=O)(=O)c1ccc(N2CCOCC2)c(S(C)(=O)=O)c1 the results were PNC assembly inh -107, Luc counter inactive, Lamin A splicing inactive, ALDH1A1 block inactive and HPGD inh inactive.
S=C(NCC1CCCO1)Nc1ccccc1Cl (stereo not given) was read as PNC assembly inh inactive, Luc counter inactive, Lamin A splicing inactive, ALDH1A1 block inactive and HPGD inh 13µM.
Cc1cc2c(nc1C)CCCN2C[C@H](C)O/N=C\[C@@H](C)[C@H](OCc1ccccc1)C(C)C was read as ALDH1A1 block inactive[13.5 µM].
COc1cccc(C(=O)Nc2ccc(-n3nncc3C(C)(C)C)cc2)c1 was read as Luc counter inactive and ALDH1A1 block inactive.
Cc1ccc(C)c(NC(=O)NCc2ccc(Cl)cc2)c1 was read as Luc counter inactive[7.66 µM], ALDH1A1 block inactive[13.5 µM] and HPGD inh inactive.
For COC(=O)c1ccc(NC(=O)CN2C(=O)CSC2=O)cc1 the results were PNC assembly inh inactive, Luc counter inactive, Lamin A splicing inactive, ALDH1A1 block inactive and HPGD inh inconclusive.
COc1ccccc1-c1ccc(/C=C2/C=C(C)OC2=O)o1 was read as PNC assembly inh -113, Luc counter inactive, Lamin A splicing inactive, ALDH1A1 block inconclusive and HPGD inh inconclusive.
CC(C)c1cnc2c(c1SCC(=O)Nc1cccc([N+](=O)[O-])c1)c(=O)n(C)c(=O)n2C was read as Lamin A splicing inactive.
For Cc1ccccc1C(=O)OCc1cc(=O)n2nc(C(C)C)sc2n1 the results were Lamin A splicing inactive.
`CC(C)C(=O)N[C@H]1CCCN1C(=O)/C=C\c1ccccc1` gave ALDH1A1 block inactive[13.5 µM].
Screening COc1ccccc1N1CCN(CCCNC(=O)c2cnn(-c3ccccc3)c2C2CCN(C(=O)OC(C)(C)C)CC2)CC1 returned Lamin A splicing inactive.
CCCn1c2ccccc2c2nnc(SCC(=O)Nc3ncccn3)nc21 was read as PNC assembly inh inconclusive, Luc counter inactive, Lamin A splicing inactive, ALDH1A1 block 7.08µM and HPGD inh inactive.
Screening COc1ccc(N(C(C)C(=O)N/N=C/c2ccc(OC(C)C)cc2)S(C)(=O)=O)cc1 (stereo not given) returned PNC assembly inh inactive, Luc counter inactive, Lamin A splicing inconclusive, ALDH1A1 block 14µM and HPGD inh inactive.
Screening COCCNC(=O)c1ccc(Cc2nc3ccccc3[nH]2)cc1 returned Luc counter inactive, ALDH1A1 block inactive and HPGD inh inactive.
`COc1ccccc1CCNC(=O)C(=O)NCC(c1cccs1)S(=O)(=O)c1ccc(C)cc1` (stereo not given) gave Lamin A splicing inactive.
COc1ccc(C(=O)N[C@H](C(=O)Nc2ccc(OC)nc2)C(C)C)cc1 was read as PNC assembly inh -112, Luc counter inactive, Lamin A splicing inactive, ALDH1A1 block inactive and HPGD inh inactive.
For O=S(=O)(NCCc1csc2nc(-c3ccccc3)nn12)c1ccc(Oc2ccccc2)cc1 the results were Lamin A splicing inactive.
Screening C#CC(=O)N(c1cccc(OC)c1)C(C(=O)NC1CCCC1)c1cccs1 (stereo not given) returned PNC assembly inh inactive, Luc counter inactive, Lamin A splicing inconclusive, ALDH1A1 block 15.8µM and HPGD inh inconclusive.
CC(CC(=O)O)(CC(=O)O)C(=O)O was read as Luc counter inactive[7.66 µM], ALDH1A1 block inactive[13.5 µM] and HPGD inh inactive.
`O=C(COC(=O)c1ccc(O)cc1)Nc1ccc(Cl)cc1` gave Luc counter inactive and ALDH1A1 block 8.9µM.
CC(=O)Nc1sc2c(c1CN1CCN(c3ccc(F)cc3)CC1)CCCC2 was read as PNC assembly inh inactive, Luc counter inactive, Lamin A splicing inconclusive, ALDH1A1 block inconclusive and HPGD inh inactive.
`Cc1ccc2nc(C)c(C(=O)NN=C3CCN(C)CC3)n2c1` gave Luc counter inactive, Lamin A splicing inactive and ALDH1A1 block 7.94µM.
Screening Cc1ccccc1C1C(C#N)=C2N=C(N)c3c(sc4c3CCCCC4)N2C2=C1C(=O)CCC2 (stereo not given) returned PNC assembly inh inactive, Luc counter inactive, Lamin A splicing inconclusive, ALDH1A1 block 2.2µM and HPGD inh inactive.
COc1ccc2c(Cl)c(C(=O)N/N=C/c3ccc4c(c3)OCO4)sc2c1 was read as PNC assembly inh inactive, Luc counter inactive, Lamin A splicing inactive, ALDH1A1 block inconclusive and HPGD inh inconclusive.
`CN(C)S(=O)(=O)c1cc(NC(=O)CN2CCCc3ccccc32)ccc1Cl` gave Luc counter inactive, Lamin A splicing inactive[9.22 µM] and ALDH1A1 block 8.9µM.
For Cc1ccccc1CN1CCNC(=O)C1CC(=O)O (stereo not given) the results were PNC assembly inh -84, Luc counter inactive, Lamin A splicing inactive, ALDH1A1 block inconclusive and HPGD inh inactive.
For O=C(CSc1nnc(-c2ccco2)n1Cc1ccco1)NCc1ccccc1 the results were PNC assembly inh -94, Luc counter inactive, Lamin A splicing inactive, ALDH1A1 block inactive and HPGD inh inactive.
`O=C(NCc1cccc(Cl)c1)C1CCCN(c2nn3cc(-c4ccc(F)cc4)nc3s2)C1` (stereo not given) gave Lamin A splicing inactive.
`CC(NC(=O)CSc1nnc(CC(=O)Nc2ccc(Cl)c(Cl)c2)n1C)c1ccccc1` (stereo not given) gave PNC assembly inh inactive, Luc counter inactive, Lamin A splicing inactive, ALDH1A1 block inconclusive and HPGD inh 28µM.
CN(C)C1(CNC(=O)COc2ccc([N+](=O)[O-])cc2)CCCCC1 was read as Lamin A splicing inactive.
Cc1cc(C)n(-c2ccc(C(=O)OCC(=O)c3ccc(Br)s3)cc2)n1 was read as PNC assembly inh inactive, Luc counter inactive, Lamin A splicing inactive, ALDH1A1 block 22.4µM and HPGD inh inactive.
For CC1(C)CCCC2(C)C3C(O)CC2(C)C(O)C31 (stereo not given) the results were Luc counter inactive, Lamin A splicing inactive, ALDH1A1 block inactive and HPGD inh inactive.
`O=C1CCc2cc(S(=O)(=O)NCc3ccccc3Cl)cc3c2N1CC3` gave Lamin A splicing inactive.
Screening CCCCNC(=O)c1onc(CCl)c1C(=O)OC returned PNC assembly inh inconclusive, Luc counter inactive, Lamin A splicing inconclusive, ALDH1A1 block 14.1µM and HPGD inh inactive.
For Cc1cc(C)nc(NN2C(=O)/C(=C/c3ccccc3)SC2=S)n1 the results were PNC assembly inh inactive, Luc counter inactive, Lamin A splicing inactive, ALDH1A1 block inconclusive and HPGD inh 35µM.
Screening COc1ccc(/C=C/C(=O)N2CCCc3ccccc32)cc1 returned PNC assembly inh inconclusive, Luc counter inactive, Lamin A splicing inconclusive, ALDH1A1 block inconclusive and HPGD inh 11.2µM.

Screening data deposited in PubChem BioAssay by National Center for Advancing Translational Sciences (NCATS).
